The values that follow come from the supplement of paper PMC9844399.

SMILES strings stand for the structures.
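Note: Hoechst-stained nuclei counted by automated confocal imaging of four fields per well in 384-well plates, with the robust Z-score based on the per-plate DMSO median and robust SD.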

This assay concerns HeLa. The assay is described as follows: nuclear count per well, robust Z-score vs DMSO; higher = more cells (less toxicity). Particulars: 10 µM; 6 h.
`NCC(=O)CCC(=O)O`: the “nuclear count per well” value is -1.01. In the case of `Cc1c2oc3c(C)ccc(C(=O)N[C@@H]4C(=O)N[C@H](C(C)C)C(=O)N5CCC[C@H]5C(=O)N(C)CC(=O)N(C)[C@@H](C(C)C)C(=O)O[C@@H]4C)c3nc-2c(C(=O)N[C@@H]2C(=O)N[C@H](C(C)C)C(=O)N3CCC[C@H]3C(=O)N(C)CC(=O)N(C)[C@@H](C(C)C)C(=O)O[C@@H]2C)c(N)c1=O` [Actinomycin D], the “nuclear count per well” value was -9.21. With `O=C1CN2Cc3c(ccc(Cl)c3Cl)N=C2N1` [Anagrelide] the figure was 0.771; with `CCC(=O)NCC[C@@H]1CCc2ccc3c(c21)CCO3` [Ramelteon], -0.354; with `C#C[C@]1(O)CC[C@H]2[C@@H]3CCC4=CC(=O)CC[C@@H]4[C@H]3C(=C)C[C@@]21CC` [Etonogestrel], -1.34. Regarding `COc1cc(-c2ccc(=O)[nH]n2)ccc1OC(F)F` [Zardaverine], the “nuclear count per well” value turned out to be 0.171. Take `CC(C)NCC(O)COc1ccc(CCOCC2CC2)cc1` (stereo not drawn): the “nuclear count per well” value worked out at 0.273.

For `Cc1cccn2c(=O)c(-c3nnn[nH]3)cnc12` [Pemirolast Potassium], the “nuclear count per well” value is -0.761.
